This is an account of results in PubChem BioAssay (NCATS).

A number with no mark means an inactive call. Results filed as inconclusive are left out. Activity calls are given as the source filed them. Unless noted, the call rests on the fitted dose curve; in most records, active means well fitted curve in the direction sought with a large enough effect; inconclusive means small, poorly fitted or top-dose-only effect, or another doubt; inactive means no such curve, though single readings can be large; an effect the other way counts as inactive or inconclusive.

Test [1] can be described thus: AP1 Signaling Pathway (AID 357; active means well fitted curve in either direction with a large enough effect, not every such curve was filed as active;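 further: ME-180 reporter cells stimulated with EGF at its EC50 level; on the % scale 0 is the no-effect control and ±100 the full control effect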). The conditions noted are these: ME-180 AP-1-bla reporter, EGF-induced, beta-lactamase ratio, 5 h; at 38 µM (top of the series). The procedure, abridged:
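Cells are seeded overnight, exposed to compound titrations and an EC50 level of EGF for 5 hours at 37 °C, then loaded with CCF4 dye for 2.5 hours. Beta-lactamase activity under the AP-1 element is read as a blue/green ratio.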

The target of test [2] is Cytochrome P450 1A2 (Homo sapiens) (UniProt P05177). Briefly: p450-cyp1a2 (AID 410; calls by dose curve; further: potency means the concentration at half of the fitted maximal effect). The procedure, abridged: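 Luminescent readout of luciferin formed from Luciferin-ME by human CYP1A2; data normalized against complete inhibition by 57 uM furafylline. Enzyme 20nM, substrate 100uM at Km, 100mM KPO4 buffer, 60 min reaction at room temperature.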
Test [3] can be described thus: Stat Signaling Pathway (AID 446; active means well fitted curve in either direction with a large enough effect, not every such curve was filed as active;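 further: ME-180 cervical cancer cells given 40 pM IL-6 alongside compound; SIE-controlled beta-lactamase reporter measured as 460/530 nm FRET emission ratio; on the % scale 0 is the no-effect control and ±100 the full control effect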). The conditions noted are these: ME-180 SIE beta-lactamase reporter, IL-6 stimulated, 5 h; at 38 µM (top of the series). The procedure, abridged: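 ME-180 SIE-bla cells; overnight plating; cpd + IL-6 40 pM, 5 h, 37 C; LiveBLAzer 2.5 h RT; 460/530 nm emission ratio. Normalized to 300 pM IL-6 and 125 nM JAK inhibitor controls.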
The target of test [4] is Glucocorticoid receptor (Homo sapiens) (UniProt P04150). Kind of test: GR-GFP Redistribution (AID 450;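 active means compounds whose dose series gives a full or clear partial fitted curve of increased nuclear translocation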; further: potency means the concentration at half of the fitted maximal effect). The conditions noted are these: U2OS GR-GFP nuclear translocation, laser cytometry, 2 h.
Test [5] has the same target. Kind of test: GR-EFC Redistribution (AID 451; calls by dose curve; further: potency means the concentration at half of the fitted maximal effect). The conditions noted are these: CHO-K1 GR-EFC translocation, beta-gal luminescence, 2 h. The procedure, abridged: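 CHO-K1 cells stably expressing nuclear-localized β-gal enzyme acceptor and GR fused C-terminally to the enzyme donor fragment; ligand-driven nuclear translocation restores β-gal by complementation. Compounds titrated up to 46 uM final, 2 h at 37 °C; luminescence read.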

Test [6] concerns the target Mitogen-activated protein kinase 10 (Mus musculus) (UniProt Q61831). Briefly: JNK3 AlphaScreen Assay (AID 530; active means well fitted curve in either direction with a large enough effect, not every such curve was filed as active;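 further: kinase came from lysate of stimulated human HepG2 cells; signal reports phosphorylation of biotinylated GST-cJun 1-79 at Ser73 with 10 µM ATP; on the % scale 0 is the no-effect control and ±100 the full control effect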). The method in brief:
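Inhibitors reduce antibody binding to phosphorylated biotin-cJun, lowering AlphaScreen luminescence. Lysates from HepG2 cells pre-activated by IL-1beta plus TNF-alpha supplied JNK3; compounds were titrated.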

Test [7] deals with 3',5'-cyclic-AMP phosphodiesterase 4B (Homo sapiens) (UniProt Q07343). Briefly: qHTS Assay for Inhibitors of PDE-IV (AID 607; active means well fitted activation curve with a large enough effect in the main read-out, with a control signal flat, not every such curve was filed as active; further: % of control where 0% means no effect). The method in brief:
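ACTOne HEK293 cells carry a modified cAMP-gated CNG channel and express endogenous PDE4; plated 1000 cells/well, compounds up to 22.9 uM final. Membrane-potential dye fluorescence (ex 535/em 590) was read; parental cells received 10 uM forskolin + 100 uM RO 20-1724.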
(qHTS replaces the single test concentration by a dilution series.)

Test [8] has as its target Guanine nucleotide-binding protein G(i) subunit alpha-1 (Homo sapiens) (UniProt P63096). Briefly: qHTS Assay for Inhibitors of RGS12 GoLoco Motif Activity (Green Fluorophore) (AID 879).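 Further: 0% = labeled peptide with Gαi1 and full inhibition = labeled peptide alone without protein; negative values mean loss of peptide binding seen as reduced polarization.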 The procedure, abridged: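 Fluorescence polarization assay: 50 nM Gαi1 with 10 nM FITC-labeled RGS12 GoLoco peptide in 10 mM Tris pH 7.5, 150 mM NaCl, 0.1 mM GDP, 0.05% NP40, 10 min at room temperature with compound.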

In test [9] the target is Cytochrome P450 3A4 (Homo sapiens) (UniProt P08684). Briefly: qHTS Assay for Activators of Cytochrome P450 3A4 (AID 885). Further: nearly all actives have a fitted effect of over 65% in size. The method in brief:
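20nM CYP3A4 + 25uM Luciferin-PPXE (=KM), 200mM KPO4; cpd 10 min RT; NADPH regen, 60 min RT; stop w/ detection buffer, 20 min; luminescence. Normalized to 57 uM ketoconazole.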

A short description of test [10]: qHTS Assay for Identification of Small Molecule Agonists for Thrombopoietin (TPO) Signaling Pathway (AID 917). Further: on the % scale 0 is the no-effect control and ±100 the full control effect. The procedure, abridged:
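We measured Glycoprotein IIb promoter–luciferase output in IL-3-starved Ba/F3 murine cells expressing the human TPO receptor after 24 hrs at 37 C with compounds and 26 pM TPO.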

Test [11] deals with Muscarinic acetylcholine receptor M1 (Rattus norvegicus) (UniProt P08482). Briefly: qHTS Assay for Antagonists of Acetylcholine Muscarinic M1 Receptor: Measurement of IP-One Response (AID 944). Further: nearly all actives have a fitted effect of over 75% in size. The procedure, abridged: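 M1-CHO (rat), 2000 cells/well, overnight recovery; cpd 10 min; carbachol EC80 (200 nM), 30 min, HEPES buffer + 50 mM LiCl pH 7.4; IP-One HTRF, Ex 337, Em 620/665 nm.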

Test [12] concerns the target Pyruvate kinase (Leishmania mexicana) (UniProt Q27686). Kind of test: qHTS Validation Assay for Inhibitors of Leishmania Mexicana Pyruvate Kinase (AID 945).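 Further: 0% = DMSO only neutral control wells.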 The procedure, abridged: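 Purified LmPYK (E451W mutant, 0.2 nM) was incubated 1 h at room temperature with 0.5 mM PEP and 0.1 mM ADP in 50 mM imidazole pH 7.2, 50 mM KCl, 7 mM MgCl2; ATP formed was read by PKLight luminescence, normalized to DMSO wells.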

Test [13] addresses Pyruvate kinase PKM (Homo sapiens) (UniProt P14618). Kind of test: qHTS Assay for Activators of Human Muscle Pyruvate Kinase (AID 954; active means well fitted curve in the direction sought with a large enough effect, not every such curve was filed as active;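 further: 0% = uninhibited enzyme and -100% = no enzyme or full thiadiazolimine inhibition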). The procedure, abridged: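 Luminescence from a luciferase ATP-detection/stop reagent reported PKM2 activity. Reactions contained 0.1 nM purified human enzyme, 0.5 mM PEP, 0.1 mM ADP and 7 mM MgCl2 at pH 7.2, run 1 h at RT.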
Test [14] has as its target Alpha-galactosidase A (Homo sapiens) (UniProt P06280). Kind of test: Counterscreen for Glucocerebrosidase Inhibitors: qHTS Assay for Human alpha-Galactosidase at pH 4.5 (AID 992). Further: 0% is about no effect. The procedure, abridged: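 Enzyme at 2 nM final was combined with compound (0.7 nM to 77 uM) and 80 uM 4-methylumbelliferyl alpha-D-galactopyranoside in 50 mM citric acid, 0.005% Tween-20, pH 4.5. After 20 min at room temperature, fluorescence was read (Ex 365/Em 440 nm); AC50 came from Hill fits.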

Test [15] has as its target alpha-glucosidase (Oryza sativa, rice) (UniProt Q653V4). Kind of test: Counterscreen for Glucocerebrosidase Inhibitors: qHTS Assay for Rice alpha-Glucosidase at pH 5.0 (AID 997).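 Further: 0% = full activity with enzyme and -100% = basal without enzyme.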 The method in brief:
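Rice alpha-glucosidase (4 nM final) with 400 uM 4-methylumbelliferyl-alpha-D-glucopyranoside in citrate buffer pH 5.0, 20 min at room temperature, stopped at pH 10; fluorescence 365/440 nm, compounds 0.7 nM–77 uM, AC50 from Hill fits.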

The nature of test [16]: Validation of Assay for Modulators of Lamin A Splicing (AID 1459; active means well fitted curve in the direction sought with a large enough effect in the signal ratio; the % refers to the signal ratio;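 further: cells exposed to compound for two days before reading; 0% is about no effect; ratio rise marks activators and ratio drop marks inhibitors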). The method in brief: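 Splicing correction is reported by an EGFP-containing lamin A minigene in stably transfected S3 HeLa cells, while DsRed2 controls for viability and nonspecific signal. Cells are exposed to compounds for 48 hrs before the GFP over RFP ratio is taken.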
The nature of test [17]: Counterscreen for APE1 Inhibitors: Fluorescent Dye Displacement Validation Assay (AID 1707).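 Further: plate controls were ThO with dsDNA and no compound for no effect and ThO without dsDNA for full effect.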 The method in brief:
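Thiazole Orange displacement from dsDNA: 250 nM ThO with 50 nM TAMRA-labelled abasic-site (tetrahydrofuran) duplex in 50 mM Tris-HCl pH7.5, 50mM NaCl, 2 mM MgCl2, 0.01% Tween-20. Loss of endpoint fluorescence (ex 480 nm, em 540 nm) flags DNA binders.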

Test [18] in a line: qHTS for differential inhibitors of proliferation of Plasmodium falciparum line 7G8 (AID 1815).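 Further: potency means the concentration at half of the fitted maximal effect; parasite growth measured after three days of incubation.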
Test [19] is described as follows: qHTS for differential inhibitors of proliferation of Plasmodium falciparum line D10 (AID 1877).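 Further: parasites grown with compound for 72 h before DNA staining; plate controls were vehicle wells for no effect and reference inhibitor wells for full effect.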
Test [20] is described as follows: qHTS for differential inhibitors of proliferation of Plasmodium falciparum line Dd2 (AID 1882).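 Further: plate controls were DMSO vehicle for no effect and 0.29 µM artemisinin for full effect; nearly all actives have a fitted effect of over 65% in size.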 The conditions noted are these: Potency: Plasmodium falciparum Dd2 proliferation inhibition. The procedure, abridged: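 Dd2-infected erythrocytes (0.3% parasitemia, 2.5% hematocrit final) incubated with compound 72 h at 37 C, 5% CO2; lysed with saponin/Triton buffer containing SYBR Green I, incubated overnight in the dark, then read by fluorescence (485/535 nm). Normalized to 0.29 uM artemisinin and DMSO.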

Glucocorticoid receptor (Homo sapiens), sequence (P04150 whole entry, looked up, the tested form may be a part): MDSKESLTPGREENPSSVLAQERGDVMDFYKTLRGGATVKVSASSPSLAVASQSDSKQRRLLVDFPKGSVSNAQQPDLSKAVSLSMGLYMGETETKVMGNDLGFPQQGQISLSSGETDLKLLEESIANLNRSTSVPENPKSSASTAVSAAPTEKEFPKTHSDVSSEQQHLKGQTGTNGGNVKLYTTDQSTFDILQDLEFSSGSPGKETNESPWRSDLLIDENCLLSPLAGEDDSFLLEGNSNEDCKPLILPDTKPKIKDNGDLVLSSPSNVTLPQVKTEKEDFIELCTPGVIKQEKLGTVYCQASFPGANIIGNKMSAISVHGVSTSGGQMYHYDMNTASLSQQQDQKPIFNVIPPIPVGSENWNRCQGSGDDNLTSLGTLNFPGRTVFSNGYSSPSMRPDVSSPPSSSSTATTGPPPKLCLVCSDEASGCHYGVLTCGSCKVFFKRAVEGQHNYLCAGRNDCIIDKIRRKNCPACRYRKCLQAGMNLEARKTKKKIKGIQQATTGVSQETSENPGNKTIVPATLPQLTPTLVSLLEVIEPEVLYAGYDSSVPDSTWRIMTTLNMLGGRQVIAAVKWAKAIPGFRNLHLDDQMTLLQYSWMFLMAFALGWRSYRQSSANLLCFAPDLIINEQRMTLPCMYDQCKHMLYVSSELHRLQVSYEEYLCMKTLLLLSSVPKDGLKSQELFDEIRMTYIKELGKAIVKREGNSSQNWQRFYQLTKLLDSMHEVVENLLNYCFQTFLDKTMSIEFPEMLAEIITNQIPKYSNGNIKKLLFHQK
Cytochrome P450 3A4 (Homo sapiens), sequence (P08684 whole entry, looked up): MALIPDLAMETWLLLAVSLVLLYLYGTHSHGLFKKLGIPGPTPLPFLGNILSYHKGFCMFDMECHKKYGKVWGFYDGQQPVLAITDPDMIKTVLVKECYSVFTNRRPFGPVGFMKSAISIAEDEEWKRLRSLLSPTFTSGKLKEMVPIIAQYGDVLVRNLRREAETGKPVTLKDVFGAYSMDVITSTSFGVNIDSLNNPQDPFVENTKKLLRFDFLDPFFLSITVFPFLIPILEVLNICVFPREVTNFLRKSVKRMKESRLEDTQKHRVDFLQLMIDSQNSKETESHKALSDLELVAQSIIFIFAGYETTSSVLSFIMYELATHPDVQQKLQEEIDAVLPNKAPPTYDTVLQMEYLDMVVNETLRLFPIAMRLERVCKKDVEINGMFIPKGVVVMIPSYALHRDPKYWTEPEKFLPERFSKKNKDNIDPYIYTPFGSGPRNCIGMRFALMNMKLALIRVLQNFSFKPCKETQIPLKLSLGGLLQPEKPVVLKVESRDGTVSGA
Cytochrome P450 1A2 (Homo sapiens), sequence (P05177 whole entry, looked up): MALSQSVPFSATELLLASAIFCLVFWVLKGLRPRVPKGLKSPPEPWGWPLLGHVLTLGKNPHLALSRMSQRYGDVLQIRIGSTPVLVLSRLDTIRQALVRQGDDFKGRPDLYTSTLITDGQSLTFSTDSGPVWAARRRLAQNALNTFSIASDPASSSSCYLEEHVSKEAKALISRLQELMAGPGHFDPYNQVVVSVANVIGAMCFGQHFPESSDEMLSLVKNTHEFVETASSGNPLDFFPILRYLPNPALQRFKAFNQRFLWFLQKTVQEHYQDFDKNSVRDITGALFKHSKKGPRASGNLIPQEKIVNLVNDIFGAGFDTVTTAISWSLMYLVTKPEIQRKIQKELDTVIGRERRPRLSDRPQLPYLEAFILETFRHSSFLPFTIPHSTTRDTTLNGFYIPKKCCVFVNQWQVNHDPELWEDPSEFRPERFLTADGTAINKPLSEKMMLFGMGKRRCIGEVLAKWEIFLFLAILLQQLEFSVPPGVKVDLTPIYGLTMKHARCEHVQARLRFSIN
3',5'-cyclic-AMP phosphodiesterase 4B (Homo sapiens), sequence (Q07343 whole entry, looked up): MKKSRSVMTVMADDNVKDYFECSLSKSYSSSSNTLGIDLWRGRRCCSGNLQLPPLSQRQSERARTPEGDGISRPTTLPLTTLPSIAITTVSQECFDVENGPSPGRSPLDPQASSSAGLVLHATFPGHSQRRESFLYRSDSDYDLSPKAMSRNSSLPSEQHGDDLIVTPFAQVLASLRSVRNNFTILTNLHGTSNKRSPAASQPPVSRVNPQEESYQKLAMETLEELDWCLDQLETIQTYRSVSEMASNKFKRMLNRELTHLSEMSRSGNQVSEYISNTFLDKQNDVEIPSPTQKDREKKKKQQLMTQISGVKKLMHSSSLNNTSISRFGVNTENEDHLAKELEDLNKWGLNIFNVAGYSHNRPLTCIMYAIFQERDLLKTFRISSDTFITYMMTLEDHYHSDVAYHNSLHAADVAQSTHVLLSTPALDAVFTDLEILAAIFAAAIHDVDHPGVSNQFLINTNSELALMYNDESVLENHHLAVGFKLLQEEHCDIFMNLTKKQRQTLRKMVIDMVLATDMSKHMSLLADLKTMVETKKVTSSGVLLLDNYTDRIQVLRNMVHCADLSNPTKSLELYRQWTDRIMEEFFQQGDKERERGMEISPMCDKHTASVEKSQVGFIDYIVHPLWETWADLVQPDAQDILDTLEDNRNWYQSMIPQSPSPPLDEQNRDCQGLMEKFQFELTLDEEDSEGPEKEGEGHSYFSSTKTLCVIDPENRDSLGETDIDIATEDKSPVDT
Alpha-galactosidase A (Homo sapiens), sequence (P06280 whole entry, looked up): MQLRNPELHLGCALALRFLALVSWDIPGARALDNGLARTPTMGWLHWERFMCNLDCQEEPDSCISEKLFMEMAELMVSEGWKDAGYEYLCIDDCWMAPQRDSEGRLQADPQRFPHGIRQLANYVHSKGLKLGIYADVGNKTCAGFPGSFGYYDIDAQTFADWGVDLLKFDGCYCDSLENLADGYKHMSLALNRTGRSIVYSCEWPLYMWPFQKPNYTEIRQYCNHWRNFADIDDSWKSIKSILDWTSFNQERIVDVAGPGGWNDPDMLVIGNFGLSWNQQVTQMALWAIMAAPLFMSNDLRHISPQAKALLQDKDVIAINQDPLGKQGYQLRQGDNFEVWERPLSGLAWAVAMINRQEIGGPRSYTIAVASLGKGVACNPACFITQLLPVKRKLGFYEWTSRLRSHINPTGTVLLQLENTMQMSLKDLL
Muscarinic acetylcholine receptor M1 (Rattus norvegicus), sequence (P08482 whole entry, looked up): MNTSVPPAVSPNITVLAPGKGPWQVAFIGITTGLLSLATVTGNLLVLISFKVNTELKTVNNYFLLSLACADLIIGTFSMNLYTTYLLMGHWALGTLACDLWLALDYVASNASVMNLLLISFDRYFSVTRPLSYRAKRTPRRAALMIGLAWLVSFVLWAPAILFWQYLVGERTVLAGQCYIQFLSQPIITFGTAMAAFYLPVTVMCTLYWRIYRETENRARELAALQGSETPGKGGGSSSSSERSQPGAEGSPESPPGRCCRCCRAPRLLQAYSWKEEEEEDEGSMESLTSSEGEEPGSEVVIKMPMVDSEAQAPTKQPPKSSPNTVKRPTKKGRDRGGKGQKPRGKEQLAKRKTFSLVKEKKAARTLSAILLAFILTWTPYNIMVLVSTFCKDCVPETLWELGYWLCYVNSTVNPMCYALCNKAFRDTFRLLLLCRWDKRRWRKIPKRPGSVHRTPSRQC
Pyruvate kinase (Leishmania mexicana), sequence (Q27686 2-499 E452W): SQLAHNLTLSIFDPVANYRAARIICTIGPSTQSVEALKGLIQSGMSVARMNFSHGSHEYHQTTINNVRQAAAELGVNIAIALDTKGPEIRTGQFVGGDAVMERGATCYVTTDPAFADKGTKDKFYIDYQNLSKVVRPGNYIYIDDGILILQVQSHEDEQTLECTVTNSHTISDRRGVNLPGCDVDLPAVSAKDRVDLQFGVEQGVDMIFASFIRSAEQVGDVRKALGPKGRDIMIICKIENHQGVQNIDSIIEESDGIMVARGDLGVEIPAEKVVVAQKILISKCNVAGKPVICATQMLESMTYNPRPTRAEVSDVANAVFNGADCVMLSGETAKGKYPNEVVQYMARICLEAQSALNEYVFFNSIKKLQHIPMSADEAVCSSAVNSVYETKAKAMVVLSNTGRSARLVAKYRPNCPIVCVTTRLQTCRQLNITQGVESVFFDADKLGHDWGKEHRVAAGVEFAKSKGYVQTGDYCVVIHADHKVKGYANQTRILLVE
Pyruvate kinase PKM (Homo sapiens), sequence (P14618 whole entry, looked up): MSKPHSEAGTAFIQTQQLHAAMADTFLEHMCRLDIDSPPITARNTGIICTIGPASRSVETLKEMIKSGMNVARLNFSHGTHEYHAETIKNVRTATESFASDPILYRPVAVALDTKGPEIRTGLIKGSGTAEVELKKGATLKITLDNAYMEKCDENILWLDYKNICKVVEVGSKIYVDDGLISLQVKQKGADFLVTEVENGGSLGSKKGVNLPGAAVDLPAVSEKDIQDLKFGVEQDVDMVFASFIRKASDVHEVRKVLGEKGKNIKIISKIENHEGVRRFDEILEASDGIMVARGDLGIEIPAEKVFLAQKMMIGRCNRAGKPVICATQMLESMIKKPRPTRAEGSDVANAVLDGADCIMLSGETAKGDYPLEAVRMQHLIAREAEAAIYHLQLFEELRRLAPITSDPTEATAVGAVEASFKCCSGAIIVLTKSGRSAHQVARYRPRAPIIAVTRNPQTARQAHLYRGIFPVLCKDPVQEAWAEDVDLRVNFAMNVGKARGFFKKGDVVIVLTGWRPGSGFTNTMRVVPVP
Guanine nucleotide-binding protein G(i) subunit alpha-1 (Homo sapiens), sequence (P63096 whole entry, looked up): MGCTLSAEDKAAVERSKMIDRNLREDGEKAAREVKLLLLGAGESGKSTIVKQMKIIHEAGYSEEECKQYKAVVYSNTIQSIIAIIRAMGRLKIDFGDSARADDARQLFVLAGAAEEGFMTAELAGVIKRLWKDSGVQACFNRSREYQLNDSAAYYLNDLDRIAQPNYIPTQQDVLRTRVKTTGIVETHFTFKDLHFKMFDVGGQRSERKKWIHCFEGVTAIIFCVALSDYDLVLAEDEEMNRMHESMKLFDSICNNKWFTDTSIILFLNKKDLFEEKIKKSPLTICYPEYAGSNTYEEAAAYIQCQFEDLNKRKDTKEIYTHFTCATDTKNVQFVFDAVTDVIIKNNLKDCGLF

In the case of `CC(C)=CCC/C(C)=C/CC/C(C)=C/CSc1ccccc1C(=O)O`, the activity change, negative = inhibition in [1] was 14.1%. The Potency in test [2] is 12.6 µM (active); in test [4], > 46 µM; in [5], > 46 µM; in [18], 11.2 µM (active). Besides, in [3], the activity, negative = inhibition is 1.75%. The Potency entry in [6], in test [7], in [9], in test [10], in test [11] and in test [12] was “inactive” in each case. Further, the Potency entry in [17], in [19] and in test [20] was “inactive” throughout. Also, the molecule was classed as inactive in test [8], in [13], in test [14], in [15] and in test [16].
